Experimental data reported in the supplement of paper PMC12645437, “Orthogonal IMiD-Degron Pairs Induce Selective Protein Degradation in Cells” (ACS Chemical Biology, 2025).
The full ranking holds about 8,300 sequences; the median of “log2 fold change of degron read counts, EGFP-low vs EGFP+ sorted cells (limma voom), compound-induced degradation” is about -1.1, and the highest 2% start at about 3.2. Many of the other results were omitted from the sample, so the highest values are more common in it than they were.

T1: CRBN, Q96SW2
T1 chain: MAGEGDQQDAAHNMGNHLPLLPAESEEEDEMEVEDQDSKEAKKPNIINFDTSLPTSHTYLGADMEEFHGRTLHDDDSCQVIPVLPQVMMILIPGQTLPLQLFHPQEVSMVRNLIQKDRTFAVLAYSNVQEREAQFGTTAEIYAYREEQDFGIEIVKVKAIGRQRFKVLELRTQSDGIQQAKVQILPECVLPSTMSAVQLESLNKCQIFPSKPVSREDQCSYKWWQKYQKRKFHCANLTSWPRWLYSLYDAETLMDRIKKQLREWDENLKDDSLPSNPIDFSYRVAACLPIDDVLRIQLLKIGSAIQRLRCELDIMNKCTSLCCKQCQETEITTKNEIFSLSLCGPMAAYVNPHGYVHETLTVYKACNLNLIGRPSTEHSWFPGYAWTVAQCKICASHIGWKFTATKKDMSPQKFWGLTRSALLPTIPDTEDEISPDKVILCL

B1: 46L_47G_49E_50I_52G_53F_54P_55C_67L_, Q9UKT9 (peptide)
chain: LGCEICGFPCTQKGNLLRHIKL
B2: 46F_47E_49E_50I_52G_53R_54N_55F_67L_, Q9UKT9 (peptide)
chain: FECEICGRNFTQKGNLLRHIKL
B3: 46L_47M_49E_50I_52G_53F_54F_55C_67L_, Q9UKT9 (peptide)
chain: LMCEICGFFCTQKGNLLRHIKL
B4: 46F_47N_49E_50I_52G_53H_54G_55F_67L_, Q9UKT9 (peptide)
chain: FNCEICGHGFTQKGNLLRHIKL
B5: 46F_47T_49P_50V_52G_53A_54Q_55F_67L_, Q9UKT9 (peptide)
chain: FTCPVCGAQFTQKGNLLRHIKL
B6: 46F_47K_49P_50I_52G_53H_54L_55F_67L_, Q9UKT9 (peptide)
chain: FKCPICGHLFTQKGNLLRHIKL
B7: 46F_47T_49N_50V_52G_53A_54G_55F_67L_, Q9UKT9 (peptide)
chain: FTCNVCGAGFTQKGNLLRHIKL
B8: 46L_47Q_49E_50I_52G_53F_54D_55C_67L_, Q9UKT9 (peptide)
chain: LQCEICGFDCTQKGNLLRHIKL
B9: 46L_47T_49N_50Q_52G_53F_54Q_55C_67L_, Q9UKT9 (peptide)
chain: LTCNQCGFQCTQKGNLLRHIKL
B10: 46F_47R_49D_50I_52G_53A_54Y_55F_67L_, Q9UKT9 (peptide)
chain: FRCDICGAYFTQKGNLLRHIKL
B11: 46F_47A_49D_50I_52G_53A_54C_55F_67L_, Q9UKT9 (peptide)
chain: FACDICGACFTQKGNLLRHIKL
B12: 46F_47Q_49D_50I_52G_53A_54C_55F_67L_, Q9UKT9 (peptide)
chain: FQCDICGACFTQKGNLLRHIKL
B13: 46F_47H_49D_50I_52G_53A_54C_55F_67L_, Q9UKT9 (peptide)
chain: FHCDICGACFTQKGNLLRHIKL
B14: 46F_47S_49D_50I_52G_53A_54C_55F_67L_, Q9UKT9 (peptide)
chain: FSCDICGACFTQKGNLLRHIKL
B15: 46F_47Y_49D_50I_52G_53A_54C_55F_67L_, Q9UKT9 (peptide)
chain: FYCDICGACFTQKGNLLRHIKL
B16: 46F_47C_49D_50I_52G_53A_54C_55F_67L_, Q9UKT9 (peptide)
chain: FCCDICGACFTQKGNLLRHIKL
B17: 46F_47F_49D_50I_52G_53A_54C_55F_67L_, Q9UKT9 (peptide)
chain: FFCDICGACFTQKGNLLRHIKL
B18: 46F_47R_49D_50I_52G_53A_54C_55F_67L_, Q9UKT9 (peptide)
chain: FRCDICGACFTQKGNLLRHIKL
B19: 46F_47M_49D_50I_52G_53A_54C_55F_67L_, Q9UKT9 (peptide)
chain: FMCDICGACFTQKGNLLRHIKL
B20: 46F_47W_49D_50I_52G_53A_54C_55F_67L_, Q9UKT9 (peptide)
chain: FWCDICGACFTQKGNLLRHIKL
B21: 46F_47E_49D_50I_52G_53A_54C_55F_67L_, Q9UKT9 (peptide)
chain: FECDICGACFTQKGNLLRHIKL
B22: 46F_47T_49D_50I_52G_53A_54C_55F_67L_, Q9UKT9 (peptide)
chain: FTCDICGACFTQKGNLLRHIKL
B23: 46F_47L_49D_50V_52G_53A_54Y_55F_67L_, Q9UKT9 (peptide)
chain: FLCDVCGAYFTQKGNLLRHIKL
B24: 46F_47S_49N_50V_52G_53A_54R_55F_67L_, Q9UKT9 (peptide)
chain: FSCNVCGARFTQKGNLLRHIKL
B25: 46F_47R_49N_50Q_52G_53A_54S_55F_67L_, Q9UKT9 (peptide)
chain: FRCNQCGASFTQKGNLLRHIKL
B26: 46F_47D_49E_50I_52G_53R_54E_55F_67L_, Q9UKT9 (peptide)
chain: FDCEICGREFTQKGNLLRHIKL
B27: 46F_47H_49N_50V_52G_53A_54Q_55F_67L_, Q9UKT9 (peptide)
chain: FHCNVCGAQFTQKGNLLRHIKL
B28: 46F_47C_49P_50I_52G_53H_54N_55F_67L_, Q9UKT9 (peptide)
chain: FCCPICGHNFTQKGNLLRHIKL

Molecular target: T1, CRBN, Q96SW2
Experiment: log2 fold change of degron read counts, EGFP-low vs EGFP+ sorted cells (limma voom), compound-induced degradation; higher = more compound-induced degradation of the degron-EGFP fusion; degrons are variants of IKZF1/3 zinc finger 2; compound dose not given here
Settings: Jurkat, 18 h
[1] = compound: compound 19 (5-tert-butyl-thalidomide)
[2] = compound: compound 22 (5-morpholino-thalidomide)
[3] = compound: compound 33 (diphenyl IMiD analogue)
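Also: pooled lentiviral library of zinc finger degron-EGFP fusions in mCherry-positive Jurkat cells, FACS-sorted after compound exposure, with degron abundance counted by next-generation sequencing.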

Row | Sequence | log2 fold change of degron read counts [1] | log2 fold change of degron read counts [2] | log2 fold change of degron read counts [3] | log2 fold change of degron read counts (compound: thalidomide)
1 | B1 | -1.16 | -1.81 | -2.14 | -1.69
2 | B2 | -2.61 | -2.28 | -0.395 | -0.731
3 | B3 | -0.461 | -0.234 | 1.75 | 0.617
4 | B4 | -2.44 | -2.67 | -3.6 | -2.95
5 | B5 | 0.0342 | 2.63 | 2.78 | 2.72
6 | B6 | -2.52 | -3 | -3.86 | -2.43
7 | B7 | -0.827 | -0.181 | 0.811 | 0.259
8 | B8 | -2.82 | -2.45 | -2.23 | -1.2
9 | B9 | -2.38 | -2.53 | -1.48 | -1.47
10 | B10 | -1.87 | -1.92 | -0.0846 | 0.62
11 | B11 | 2.85 | 0.596 | -0.194 | -1.27
12 | B12 | -0.256 | 2.12 | 1.17 | 3.3
13 | B13 | 1.53 | 1.18 | -0.205 | -1.25
14 | B14 | 1.95 | 1.34 | 1.4 | -0.055
15 | B15 | 3.33 | 3.42 | 1.9 | -0.704
16 | B16 | 1.6 | 1.36 | 1.87 | 0.543
17 | B17 | 3.31 | 3.14 | 1.33 | -1.14
18 | B18 | -1.25 | -1.11 | 1.03 | 0.116
19 | B19 | -1.13 | -0.637 | 1.57 | -0.555
20 | B20 | 3.31 | 3.65 | 1.33 | -0.4
21 | B21 | -0.944 | -2.76 | 0.061 | 0.157
22 | B22 | 1.04 | 1.6 | 1.21 | 0.886
23 | B23 | -2.05 | -2.41 | -1.49 | -1.52
24 | B24 | 0.49 | 0.453 | -1.03 | -0.0608
25 | B25 | -1.71 | -2.14 | -0.702 | -1.17
26 | B26 | -2.21 | -2.29 | -2.42 | -2.31
27 | B27 | -0.612 | 0.00036 | 0.0621 | -0.871
28 | B28 | -2.22 | -2.17 | -1.7 | -1.28
